From PubChem BioAssay (NCI)
“And” between values parts separate entries of the source, which are not always exact repeats. Equal entries are not always repeated. About 83,000 compounds went through this panel and 20% of them were active in at least one assay; those are over-represented in the sample as a whole.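 Cell lines were cultured in 96-well plates, exposed to a single compound concentration, and assessed for percent growth 48 hours later.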 Unmarked numbers belong to inactive results. The source made the active and inactive calls. How the source made its calls: active means growth percent below 10; inactive means the rest.

Tested on: MDA-MB-468 breast
Test: NCI-60 one-dose screen, 48 h (100 = growth as untreated, 0 = no growth, -100 = all killed)
Conditions: 10 µM unless noted

Row | SMILES | growth
1 | O=c1[nH][n+](-c2ccc(Br)cc2)no1 | 86.1%
2 | O=S(=O)(Nc1ccccc1)C1CCCCC1 | 110% and 107%
3 | O=C1OC(/C=C/c2ccccc2)=NC/1=C/c1ccccc1[N+](=O)[O-] | 101%
4 | CC1=C/C(=N\N=C2/C=C(C)CC(C)(C)C2)CC(C)(C)C1 | 98.5%
5 | C=C1C(=O)O[C@H]2[C@H]1CC/C(COC(=O)NCc1ccc(Cn3c(=O)sn(-c4ccccc4)c3=O)cc1)=C\CC[C@@]1(C)O[C@@H]21 | -33.8% (active)
6 | N#CC1(C#N)C2=C(CCCC2)NC(c2c(F)cccc2Cl)C1(C#N)C#N (stereo not given) | 53%
7 | CSc1ccc(/C(=N/N=C(N)N)c2ccccc2)cc1 | 44.8%
8 | Oc1ccc(CSc2nnc(-c3ccccc3)n2-c2ccccc2)c2cccnc12 | -2.77% (active)
9 | N=C1c2nc3n(c2C(=O)c2nc4n(c21)CCCCC4)CCCCC3 | 99.8%
10 | Cn1c(C(N)=O)cc2c1-c1nc(NC3CCCCC3)ncc1CCC2 | 93.7%
11 | CC(=O)N1c2ccccc2NC2=C(C(=O)N(Cc3ccccc3)C2(C)C)C1c1ccco1 (stereo not given) | -1.86% (active)
12 | COc1ccc(-c2cc(NC(=O)Nc3ccc(O)cc3)no2)cc1 | 80.5%
13 | COc1ccc(NCc2cn(-c3ccc(C(=O)O)cc3)nc2-c2ccc(C(=O)O)cc2)cc1C(F)(F)F | 98.6%
14 | CC1(C)C2=C(C(=O)N1Cc1ccccc1)C(c1ccco1)N(C(=O)C1CCC1)CCN2 (stereo not given) | 112%
15 | CCN(CC)c1ccc(C2=NN(C(C)=O)C(c3cc(OC)c(OC)c(OC)c3)C2)cc1 (stereo not given) | 17%
16 | Cc1cc(O)c(C(C)(C)C)cc1Sc1cc(C(C)(C)C)c(O)cc1C | 67.2%
17 | CCOC(=O)CCCCCCCCC(=O)OCC | 104%
18 | COc1ccc(C(=O)C(CN(C)C)c2ccc(OC)cc2)cc1 (stereo not given) | 14.2%
19 | Cn1c(Nc2ccc(C(F)(F)F)cc2)nc2cc(Oc3ccnc(-c4ncc(C(F)(F)F)[nH]4)c3)ccc21 | 32.4%
20 | COc1cc(C2CC(c3ccc(Nc4ccnc5cc(Cl)ccc45)cc3)=NN2c2ccc(Cl)cc2)cc(OC)c1OC (stereo not given) | 41.9%

Row | SMILES | growth
21 | N#CCc1ncc(-c2ccc(C(F)(F)F)cc2)c(NC2CCCCCC2)n1 | 42.3% [100 µM]
22 | O=C1NC(=C(Cl)Cl)/C(=N/S(=O)(=O)N2CCCCC2CC2(C(F)(F)F)N=N2)N1 (stereo not given) | -44.8% (active)
23 | COc1ccc(-c2nn(-c3cccc(Cl)c3)cc2/C=C2\NC(=S)N(c3ccc(Cl)cc3)C2=O)cc1 | -56.7% (active)
24 | Cc1nc2c(c(=O)[nH]1)C(c1ccccc1)c1ccc3ccccc3c1O2 (stereo not given) | 22.9%
25 | Cl.[Pt].[c-]1ccccc1-c1ccccn1.c1ccc(P(c2ccccc2)C([PH+](c2ccccc2)c2ccccc2)[PH+](c2ccccc2)c2ccccc2)cc1 | -6.8% (active)
26 | BrCCCc1n(Cc2ccc3ccccc3c2)c2ccccc2[n+]1Cc1ccc2ccccc2c1 | -68% (active)
27 | O=C(Nc1nonc1-c1ccccc1)c1ccc(C(F)(F)F)cc1 | 101%
28 | COc1cc(Cl)cc(-c2nn(C(=O)NCCN3CCOCC3)cc2-c2ccncc2)c1 | 27.6%
29 | COc1cc(/C=C2\C(=O)N(c3c(Cl)cccc3Cl)c3ccccc32)cc(OC)c1O | 57.4%
30 | COc1cc2ncnc(-n3ncc4cc(NC(=O)Nc5ccc(Cl)c(Cl)c5)ccc43)c2cc1OC | -70.5% (active)
31 | O=C(c1cccc(F)c1)n1ccc2cc(NC(=S)Nc3cccnc3)ccc21 | 91.9%
32 | O=C(COc1ccc(/C=C2\SC(=O)NC2=O)cc1)Nc1ccc(C(=O)/C=C/c2cc3ccccc3nc2Cl)cc1 | 20.6%
33 | CCCOC(=O)C1(O)CCCC1 | 97.1%
34 | CCN1C(=O)N(CC)C2C1NN=c1s/c(=C3\C(=O)Nc4ccccc43)c(=O)n12 (stereo not given) | -20.9% (active)
35 | COc1ccc(-c2cn3ccnc3c(-c3ccc4ncn(C5CCCCC5)c4c3)n2)cc1 | 2.59% (active)
36 | C[C@@H]1C[C@H]2C(=O)O[C@@H](C)C(NC(=O)[C@H](Cc3cc(F)cc(F)c3)NC(=O)Nc3ccc(Cl)cc3F)C(=O)N3CCC[C@H]3C(=O)N3CCCC[C@H]3C(=O)N[C@@H](CO)C(=O)N2C1 (stereo not given in full) | -10.4% (active)
37 | OC1CCCN(Cc2ccccc2)C1 (stereo not given) | 103%
38 | Cc1ccc(/C=C2\CN(C(=O)OC(C)(C)C)C/C(=C\c3ccc(C)cc3)C2=O)cc1 | 56.2%
39 | COc1cc(-c2cc(-c3cc4c([nH]c5ccccc54)c(-c4cc(OC)c(OC)c(OC)c4)n3)cc(-c3ccccc3)n2)cc(OC)c1OC | 8.91% (active)
40 | COc1cc(/C=C/C(=O)c2ccc(-n3cc(CN4CCN(c5cc6c(cc5F)c(=O)c(C(=O)O)cn6C5CC5)CC4)nn3)cc2)cc(OC)c1OC | 72.5%
